# Only some compounds are listed: those with a hit (about 2.1% of all), similar ones and a draw of the others.
# aDG glyco act = activators of alpha-DG glycosylation, primary screen, uHTS, Pro5-aDG cells, AlphaScreen. AID 624168, 2012. activation, % at 10 µM. alpha-DG glycosylation AlphaScreen (IIH6); 0% Pro5, 100% B10-LARGE cell signal. 360,000 compounds, 0.22% hits;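 active = activation of at least 8% versus controls, or a plate z-score of at least 8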;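 also: Pro5 are CHO cells carrying HIG-tagged alpha-DG that lacks glycosylation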
# GalR3 antag = GalR3 antagonists in HEK293 cells, primary screen, cell-based, fluorescence readout; Galanin receptor type 3 (Homo sapiens), O60755; HEK293 GalR3-CNG cAMP membrane potential fluorescence; galR3 body fused to GalR1 C-terminus; inhibition, % at 3 µM; 360,000 compounds, 0.44% hits; AID 651719, 2012;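 active = inhibition above the screen-wide average plus 3 SD, cut at about 13% in these data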;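 also: forskolin and galanin both at EC90 stimulate the cells; cAMP rise reported by CNG channel membrane potential dye signal; 0% = forskolin plus galanin with DMSO and 100% = forskolin alone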
# HIV Env fusion = inhibitors of HIV-1 Env-driven cell-cell fusion, primary screen, HeLa-JRFL effector, CEM21 target cells, luciferase | inhibition, % at 12.3 µM | 360,000 compounds, 1.1% hits;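 active = mean replicate inhibition score of at least 50 and every replicate individually at or above 50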;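 also: 0% = plate neutral controls and 100% = maraviroc near 300 nM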
# Gli-Sufu block = Gli-Sufu pathway antagonists, primary screen, luciferase luminescence, Sufu-KO-LIGHT cells, uHTS. 340,000 compounds, 0.74% hits. inhibition, % at 5 µM. Sufu-KO-LIGHT fibroblasts, Gli luciferase reporter luminescence;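 active = inhibition above about 55%, limit read from the data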;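 also: 0% = DMSO-treated cells and 100% = wells with medium but no cells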
# NR2F2 inh = NR2F2 transcriptional activity inhibitors, primary screen, cell-based, luciferase reporter, HEK293T, luminescence. COUP transcription factor 2 (Homo sapiens), P24468. inhibition, % at 8.6 µM. 370,000 compounds, 0.7% hits. HEK293T NGFI-A luciferase reporter;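 active = inhibition above a per-plate cutoff, mean inhibition of test wells between control levels plus 3 SD, cut at about 38% in these data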;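 also: cells cotransfected with COUP-TFII expression vector driving the NGFI-A reporter; 0% = median of COUP-TF2 test wells and 100% = reporter-only cells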
# Target sequence (P24468 whole entry, looked up): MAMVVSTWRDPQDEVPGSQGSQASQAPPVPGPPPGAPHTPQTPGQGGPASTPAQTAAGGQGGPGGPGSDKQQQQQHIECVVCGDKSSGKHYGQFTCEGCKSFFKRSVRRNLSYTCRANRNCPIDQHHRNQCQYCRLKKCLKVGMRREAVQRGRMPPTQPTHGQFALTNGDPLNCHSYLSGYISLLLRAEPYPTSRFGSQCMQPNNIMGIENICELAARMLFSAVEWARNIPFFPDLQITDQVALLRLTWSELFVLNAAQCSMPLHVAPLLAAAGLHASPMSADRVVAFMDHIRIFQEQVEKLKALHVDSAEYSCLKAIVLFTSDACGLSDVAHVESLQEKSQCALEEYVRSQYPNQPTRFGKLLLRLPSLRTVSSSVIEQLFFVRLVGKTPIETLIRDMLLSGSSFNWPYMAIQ
# * hit, by the source's call; . = no result given; [ ] = another dose, or the depositor's remark.
SMILES,aDG glyco act,GalR3 antag,HIV Env fusion,Gli-Sufu block,NR2F2 inh
COC(=O)c1ccc2c(=O)n(Cc3ccc(C(=O)NCCCN4CCOCC4)cc3)c(=S)[nH]c2c1,0,0,-6,17,2
C[C@H]1CNC(=O)c2c(C(=O)N3CCN(c4ccccc4)CC3)ncn21,.,-4,79*,.,-25
OC(c1ccccc1)(c1ccccc1)C1CCN(CCCOc2ccc(-c3ccc(F)cc3F)cc2)CC1,.,-6,63*,.,-2
CC(C)(C)OC(=O)NCCCCCNC(=O)c1nc[nH]c1C(=O)NCc1ccc(CNC(=O)OC(C)(C)C)cc1,0,-3,30,27,72*
C/C(Cl)=C\Cn1c(NCCc2ccccc2)nc2c1c(=O)n(C)c(=O)n2C,3,-10,.,82*,11
COc1ccc(OC)c(NC(=O)COc2ccc3c(c2)CCC3)c1,0,-8,70*,6,14
Cc1noc(C)c1CSCC(=O)Nc1nc(-c2ccc(F)c(F)c2)cs1,2,-6,61*,3,22
CCCNC(=O)c1ccccc1NC(=O)c1ccccc1N(C)S(=O)(=O)c1ccccc1,0,0,72*,11,-5
Cn1c(SCc2nc(-c3ccc(Cl)cc3)no2)nnc1-c1cccs1,0,-3,83*,-3,10
COc1ccc(-c2ccc3c(c2)O[C@H](CN(C)C(=O)Nc2ccccc2F)[C@H](C)CN([C@@H](C)CO)S3(=O)=O)cc1,.,.,-47[16.7 µM],.,.
C[N+]1(CC(=O)OCCCC2CCCCC2)CCCC1,0,7,-20,39,1
COCCn1c(SCCCc2ccccc2)nc2c1c(=O)[nH]c(=O)n2C,0,0,.,8,4
CCCC#Cc1ccc2c(c1)O[C@H](CN(C)S(=O)(=O)c1cccc(OC)c1)[C@H](C)CN([C@H](C)CO)S2(=O)=O,0,-5,38[16.7 µM],.,12
CCCCC[n+]1ccn(C2=C([O-])c3ccccc3C(=O)/C2=N\S(=O)(=O)c2ccc(Cl)cc2)c1,4.9*,-4,-13,-11,-5
O=C(Cc1c(Cl)cccc1Cl)Nc1ccncc1,0,0,24,-7,-11
[N-]=[N+]=NCc1ccccc1C[C@]1(C(=O)N2CCCCC2)N=C(c2ccc(OCCCO)cc2)O[C@H]1c1ccccc1,.,.,68*[16.7 µM],.,.
CNC[C@@H]1Oc2c(NC(=O)Nc3ccc(OC)cc3)cccc2C(=O)N([C@@H](C)CO)C[C@H]1C,.,.,-16[16.7 µM],.,.
C[C@H](CO)N1C[C@H](C)[C@H](CN(C)S(=O)(=O)c2ccc(Cl)cc2)Oc2ccc(NC(=O)CCN3CCOCC3)cc2CC1=O,.,.,13[16.7 µM],.,.
Cc1noc(C)c1S(=O)(=O)Nc1cccc2c1O[C@H](CN(C)Cc1ccc(C(F)(F)F)cc1)[C@H](C)CN([C@H](C)CO)C2=O,.,.,59*[16.7 µM],.,.
COc1ccc(C(=O)c2c(-c3ccc(OC)cc3)oc3ccccc23)cc1,0,3,5,-2,-2
CNC[C@H]1Oc2c(NC(=O)C3CC3)cccc2C(=O)N([C@H](C)CO)C[C@H]1C,.,.,-3[16.7 µM],.,.
CSCCC(NS(=O)(=O)c1ccc2c(c1)oc(=O)n2C)C(=O)NC1CCC(C)CC1 (stereo not given),0,.,60*,-14,-53
Cc1nc2cc3ccccc3cc2n1C,0,-2,.,-8,5
COc1ccccc1-c1ccc2c(c1)C(C)(Cc1cccc(F)c1)C(=O)N2 (stereo not given),0,-5,73*,.,14
C[C@@H]1CN([C@@H](C)CO)C(=O)c2cc(NS(=O)(=O)c3ccc(F)cc3)ccc2O[C@H]1CN(C)C(=O)Nc1ccc(F)cc1,.,.,-11[16.7 µM],.,.
SMILES,aDG glyco act,GalR3 antag,HIV Env fusion,Gli-Sufu block,NR2F2 inh
COCCOC(=O)N1C(=O)[C@@]2(c3cc(C#CCCO)ccc31)[C@H](c1ccccc1OCCO)N1[C@H](c3ccccc3)[C@H](c3ccccc3)OC(=O)[C@H]1[C@@H]2C(=O)N1CCN(c2ncccn2)CC1,.,.,-3[16.7 µM],.,.
CN(C)c1ccc(NC(=O)c2cn(-c3ccccc3)nc2-c2cccs2)cc1,0,-4,-145,-22,-14
Cc1ccc(S(=O)(=O)Nc2ccc3c(c2)CC(=O)N([C@@H](C)CO)C[C@H](C)[C@@H](CN(C)Cc2ccc(Cl)c(Cl)c2)O3)cc1,.,.,-16[16.7 µM],.,.
CC1=C([N+](=O)[O-])C(c2ccccc2)C2=C(N1)c1ccccc1C2=O (stereo not given),0,-7,120*,31,12
CCn1c(C(=O)N2CCCC(C(=O)NCCCc3ccccc3)C2)cc2sccc21 (stereo not given),1,-14,66*,5,11
COc1ccc(S[C@@H](CCN2CC[C@H](NC(=O)OCc3ccccc3)CCC2=O)c2ccccc2)cc1,1,-6,37,25,11
CCC(C)NC(=O)C1CCCN(C(=O)Nc2ccc(F)cc2)C1 (stereo not given),0,1,57*,6,4
Cc1cccc(N2CCN(C(=O)C3CCN(c4nnc(-n5cccc5)s4)CC3)CC2C)c1 (stereo not given),0,1,-4,6,4
COc1cccc(Nc2nc(C(N)CCc3ccccc3)cs2)n1 (stereo not given),2,-1,70*,.,-2
O=C(CSc1nc2ccccc2c(=O)n1-c1ccccc1)NCc1ccc2c(c1)OCO2,0,-3,80*,-4,-1
C[C@@H]1CCCCO[C@@H](CN(C)C(=O)NC2CCCCC2)[C@H](C)CN([C@@H](C)CO)C(=O)c2cc(NC(=O)CCC(F)(F)F)ccc2O1,.,.,-13[16.7 µM],.,.
C=CCn1c(COc2cccc(C)c2)nnc1SCC(=O)c1c(N)n(C)c(=O)n(C)c1=O,0,9,-5,4,-8
CCOC(=O)c1cccc(NS(=O)(=O)c2c(C)[nH]c(=O)[nH]c2=O)c1,0,-6,15,-3,-6
CCCN(C)C[C@@H]1Oc2cc(C#CCC3CCCC3)ccc2S(=O)(=O)N([C@H](C)CO)C[C@H]1C,.,.,39[16.7 µM],.,.
CO[C@@H]1CN(C)C(=O)c2ccc(NC(=O)Nc3cc(F)ccc3F)cc2OC[C@H](C)N(C)C[C@@H]1C,.,.,-3[16.7 µM],.,.
COC(=O)[C@]12C[C@H](CC(=O)N3CCN(C(=O)C4CC4)CC3)C(=O)N(CCC3=CCCCC3)C1=C[C@H](C(C)(C)C)O[C@@H]2C,.,-7,57*,.,-1
COc1ccc(NC(=O)N(C)C[C@H]2Oc3ccc(NC(=O)CCC(F)(F)F)cc3C(=O)N([C@@H](C)CO)C[C@H]2C)cc1,.,.,6[16.7 µM],.,.
COC(=O)[C@]12C[C@H](CC(=O)NCc3cccc4ccccc34)C(=O)N(Cc3ccc4c(c3)OCO4)C1=C[C@H](C(C)(C)C)O[C@@H]2C,.,-2,56*,.,7

# Compound activity (PubChem BioAssay)
